The supplement of paper PMC10515830
Where a name gives a salt, the structure may show the parent alone.

Columns and labels:
Conditions in all cases: 10 µM; exposure time 6 h
[1] = test system: Danio rerio larvae (5 dpf); experiment: difference in excitability vs DMSO (percentage points); higher = more excitable than DMSO
Outline: (§1)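 Wild-type 5 dpf zebrafish larvae in 96-well plates were given 100 µL egg water containing library compound at 10 µM final for 6 h. After 3 h of exposure, plates at 28.5 ℃ were photographed every 6 s during a 3-h programme of moving lines and 100 ms, 400Hz tones. Z-LaP Tracker (a DeepLabCut model) quantified each behaviour, averaged over 48 larvae per compound. Values are the compound mean minus the DMSO-vehicle control, in percentage points.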

[2] = test system: Danio rerio larvae (5 dpf); experiment: difference in startle response vs DMSO (percentage points); higher = stronger startle than DMSO
Outline: as §1

[3] = test system: Danio rerio larvae (5 dpf); experiment: difference in activity during first hour vs DMSO (percentage points); higher = more activity than DMSO
Outline: as §1

[4] = test system: Danio rerio larvae (5 dpf); experiment: difference in habituation to acoustic stimuli vs DMSO (percentage points); higher = more habituation than DMSO
Outline: as §1

[5] = test system: Danio rerio larvae (5 dpf); experiment: difference in combined optomotor response to red, green and blue moving lines vs DMSO (percentage points); higher = stronger optomotor response than DMSO
Outline: as §1

Row | Compound | difference in excitability [1] | difference in startle response [2] | difference in activity during first hour [3] | difference in habituation to acoustic stimuli [4] | difference [5]
1 | O=C1NC(=O)C(c2ccccc2)(c2ccccc2)N1 [Phenytoin] | -0.551 | -0.35 | -12.3 | 5.69 | 0.724
2 | CCCCc1oc2ccc(NS(C)(=O)=O)cc2c1C(=O)c1ccc(OCCCN(CCCC)CCCC)cc1 [Dronedarone (hydrochloride)] | 7.9 | -9.8 | 11.1 | -12.7 | -11.9
3 | CCN1C(=O)NC(c2ccccc2)C1=O (stereo not given) [Ethotoin] | -4.35 | 11.7 | -2.99 | 0.909 | -3.6
4 | C[C@H]1[C@H](NC(=O)/C(=N\OC(C)(C)C(=O)O)c2csc(N)n2)C(=O)N1S(=O)(=O)O [Aztreonam] | -7.88 | 8.41 | 8.84 | 5.95 | -0.4
5 | Cc1cc(C(=O)NNCc2ccccc2)no1 [Isocarboxazid] | 9.42 | 3.52 | -14 | -2.77 | 4.57
6 | O=C1CCc2ccc(OCCCCN3CCN(c4cccc(Cl)c4Cl)CC3)cc2N1 [Aripiprazole] | 14.5 | 5.72 | 12.4 | -8.81 | -3.23
7 | CN[C@H](CC(C)C)C(=O)N[C@H]1C(=O)N[C@@H](CC(N)=O)C(=O)N[C@H]2C(=O)N[C@H]3C(=O)N[C@H](C(=O)N[C@H](C(=O)O)c4cc(O)cc(O)c4-c4cc3ccc4O)[C@H](O)c3ccc(c(Cl)c3)Oc3cc2cc(c3O[C@@H]2O[C@H](CO)[C@@H](O)[C@H](O)[C@H]2O[C@H]2C[C@](C)(N)[C@H](O)[C@H](C)O2)Oc2ccc(cc2Cl)[C@H]1O [Vancomycin (hydrochloride)] | -0.532 | -0.846 | 1.02 | -1.36 | 9.98
8 | Cc1c(OCC(F)(F)F)ccnc1C[S@@+]([O-])c1nc2ccccc2[nH]1 [(R)-Lansoprazole] | 7.16 | 4.39 | 7.03 | -1.38 | 1.12
9 | CN(C)[C@@H]1C(O)=C(C(N)=O)C(=O)[C@@]2(O)C(O)=C3C(=O)c4c(O)cccc4[C@@](C)(O)[C@H]3[C@H](O)[C@@H]12 [Oxytetracycline] | -1.74 | -1.21 | 20.6 | 5.81 | -0.914
10 | CCCc1nc2c(C)cc(-c3nc4ccccc4n3C)cc2n1Cc1ccc(-c2ccccc2C(=O)O)cc1 [Telmisartan] | 14.6 | -11.8 | 9.61 | -3.85 | -8.32
11 | CCCCC1=NC2(CCCC2)C(=O)N1Cc1ccc(-c2ccccc2-c2nnn[nH]2)cc1 [Irbesartan] | 5.86 | -3.98 | 6.09 | -4.93 | 5.61
12 | CCOC(=O)c1ncn2c1CN(C)C(=O)c1cc(F)ccc1-2 [Flumazenil] | 3.25 | 7.64 | 0.681 | 2.54 | 3.91
13 | CC(O)C(O)[C@H]1CNc2nc(N)[nH]c(=O)c2N1 (stereo partly drawn) [(6R)-5,6,7,8-tetrahydro-L-Biopterin (hydrochloride)] | 0.358 | -1.51 | -0.551 | 1.85 | 6.59
14 | O=C1CC2(CCCC2)CC(=O)N1CCCCN1CCN(c2ncccn2)CC1 [Buspirone (hydrochloride)] | 24.5 | 1.48 | -8.4 | 4.59 | 0.171
15 | CN(C)CCc1c[nH]c2ccc(C[C@H]3COC(=O)N3)cc12 [Zolmitriptan] | -7.59 | 9.39 | -0.487 | 4.76 | 10.3
16 | CC1=NN(c2ccc(C)c(C)c2)C(=O)/C1=N\Nc1cccc(-c2cccc(C(=O)O)c2)c1O [Eltrombopag] | 19.6 | -0.303 | 17.7 | 1.01 | -0.694
17 | Nc1nc2c(ncn2COC(CO)CO)c(=O)[nH]1 [Ganciclovir] | 1.56 | 3.58 | 7.53 | 2.18 | 4.57
18 | N#Cc1cc(NC(=O)C(=O)O)c(Cl)c(NC(=O)C(=O)O)c1 [Lodoxamide] | 4.92 | 3.04 | -7.99 | 1.72 | 1.61
19 | COc1cc2c(cc1Cc1cccc(Cl)c1F)c(=O)c(C(=O)O)cn2[C@H](CO)C(C)C [Elvitegravir] | 4.89 | -9.84 | 6.05 | 0.943 | -4.56
20 | COc1cc2nc(N(C)CCCNC(=O)C3CCCO3)nc(N)c2cc1OC (stereo not given) [Alfuzosin (hydrochloride)] | 9.01 | 2.43 | 5.63 | -6.84 | 1.55
21 | C[C@@H]1C/C=C/C=C/C=C/C=C/[C@H](O[C@@H]2O[C@H](C)[C@@H](O)[C@H](N)[C@@H]2O)C[C@@H]2O[C@](O)(C[C@@H](O)C[C@H]3O[C@@H]3/C=C/C(=O)O1)C[C@H](O)[C@H]2C(=O)O [Natamycin] | 2.79 | -1.51 | 0.445 | 3.82 | 3.97
22 | COc1nc(N)nc2c1ncn2[C@@H]1O[C@H](CO)[C@@H](O)[C@@H]1O [Nelarabine] | 19.6 | 1.82 | -4.45 | -0.162 | 2.02
23 | C=CC(N)CCC(=O)O (stereo not given) [Vigabatrin] | -1.24 | 5.92 | 1.31 | 1.13 | -0.249
24 | C[N+]1(C)CCC(OC(=O)C(O)(c2ccccc2)C2CCCC2)C1 (stereo not given) [Glycopyrrolate] | -0.597 | -8.53 | 7.84 | -7.11 | -2.89
25 | COC(=O)/C=C/C(=O)OC [Dimethyl fumarate] | 19.8 | -1.87 | 20.1 | -2.23 | 12
26 | O=C(C1CCCCC1)N1CC(=O)N2CCc3ccccc3C2C1 (stereo not given) [Praziquantel] | 27.3 | 13.2 | -17.7 | 11 | 10.4
27 | O=C(O)C[C@H](O)C[C@H](O)/C=C/c1c(C2CC2)nc2ccccc2c1-c1ccc(F)cc1 [Pitavastatin (calcium salt)] | 10.2 | -3.29 | 4.76 | -3.94 | 13.1
28 | CC(=O)NO [Acetohydroxamic Acid] | 12 | 9 | -12.9 | 3.36 | -4.35
29 | Cc1cc2c(s1)Nc1ccccc1N=C2N1CCN(C)CC1 [Olanzapine] | 26.1 | -4.9 | 8.52 | -8.45 | 4.38
30 | CC1(C)NC(=O)N(c2ccc([N+](=O)[O-])c(C(F)(F)F)c2)C1=O [Nilutamide] | 3 | -2.08 | -12.2 | 3.08 | -5.94
